# From the supplement of paper PMC3484114
# ± gives the standard deviation.
# Tested on: OVCAR-3-derived ovarian cancer stem-like cells (spheroids)
# Experiment: cell growth relative to untreated control; higher = more growth (less inhibition)
# Details: 2.29 µM; 96 h
# Method in brief: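 Percent growth was calculated against untreated wells once blanks were subtracted and Grubbs outliers removed. The cells were OVCAR-3 spheroid-derived stem-like cells, trypsinized and plated at 50,000 cells/mL in stem cell medium on ultra-low attachment 96-well plates for a 24 h preincubation. They were then exposed to compounds at 2.29 uM for 96 h at 37°C, 5% CO2, in 4 replicate wells, and viability was measured by TOX8 resazurin fluorescence (ex 560/em 590 nm) after 4 h.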
row,Compound,cell growth [%]
1,Nc1ncnc2c([C@@H]3O[C@H](CO)[C@@H](O)[C@H]3O)c[nH]c12,127 ± 35
2,O=C(CC1(O)C(=O)Nc2c(Cl)ccc(Cl)c21)c1ccc(Cl)cc1Cl (centres undefined),123 ± 11
3,O=C1C=C(NCCc2ccccc2)c2ccccc2C1=O,57.3 ± 10
4,Cc1cc2c(cc1C)[n+](=O)c(C(=O)/C=C/c1ccccc1[N+](=O)[O-])c(C)n2[O-],123 ± 66
5,OC(CBr)C(O)C(O)C(O)CBr (centres undefined),11.6 ± 4
6,CC(C)CCCCCCCCCCCCC(=O)NCC(=O)N[C@@H]1[C@@H](O)[C@H](O)[C@@H](Nc2ncnc3nc[nH]c23)O[C@H]1[C@@H](O)CO,13.2 ± 4.3
7,Cc1cc(O)c(C(C)C)cc1C1(c2cc(C(C)C)c(O)cc2C)OC(=O)c2ccccc21,104 ± 32
8,CN(NC1=NCCO1)c1ccc2ccccc2c1,117 ± 18
9,COc1nc(C(Cl)(Cl)Cl)c(Cl)c(OC)c1Cl,112 ± 17
10,O=C1C(CN2CCCCC2)CCCC1CN1CCCCC1 (centres undefined),62.5 ± 28
11,COc1ccc(C2=Nc3ccccc3SC(C)C2)cc1 (centres undefined),91.1 ± 17
12,CC(C)(C)OC(=O)NC(Cc1ccccc1)C(=O)OCN1C(=O)C2C3C=CC(C2C1=O)C1C2C(=O)N(COC(=O)C(Cc4ccccc4)NC(=O)OC(C)(C)C)C(=O)C2C31 (centres undefined),109 ± 26
13,CN(C)CCNC(=O)c1cccc2[nH]c(-c3ccncc3)nc12,96.5 ± 22
14,C/C(=N\Nc1nc2ccccc2s1)c1ccncn1,30.8 ± 7.4
15,Cc1ccc(N=N/C(=N\NC(=O)c2ccc(C)cc2)c2ccc(N(CCC#N)CCC#N)cc2C)cc1,74.4 ± 26
16,CC(C)c1ccc(O)c(=O)cc1,66.5 ± 20
17,N#CCCN(CCC#N)c1ccc(C=Nc2ccc(F)cc2)cc1,101 ± 28
18,O=S(=O)(O)SC/C=C/CSS(=O)(=O)O,143 ± 16
19,CN(C)c1ccc(/C=C/C(=O)[O-])cc1.CN(C)c1ccc(/C=C/C(=O)[O-])cc1.[Cu+2],97.6 ± 39
20,Oc1cc(-n2cccn2)c(O)cc1-n1cccn1,103 ± 13

row,Compound,cell growth [%]
1,C=C1CC[C@@H]2[C@](C)(CO)[C@H](O)CC[C@@]2(C)[C@@H]1C/C=C1/C(=O)OC[C@H]1O,119 ± 38
2,NCCSSCc1ccccc1CSSCCN,109 ± 25
3,O=C(NCCCCCCCCNC(=O)c1cccc2ccccc12)c1cccc2ccccc12,80.8 ± 18
4,Nc1nc(SCc2ccccc2Cl)c2ncn(C3OC(CO)C(O)C3O)c2n1 (centres undefined),177 ± 61
5,Nc1ncnc2c1ncn2C1OC(CO)C(O)C1O (centres undefined),111 ± 13
6,COc1ccc2cc1Oc1ccc(cc1)CC1c3c(cc(OC)c4c3Oc3cc5c(cc3O4)CCNC5C2)CCN1C (centres undefined),71.8 ± 23
7,Cc1nc(-n2nc(-c3ccccc3)cc2-c2ccccc2)sc1C(=O)/C=C/c1ccc(Cl)c(Cl)c1,109 ± 25
8,Cc1ccc(CC2(OCCN(C)C)CCC(C(C)(C)C)CC2)cc1 (centres undefined),82.2 ± 24
9,COC1CN(C)C(=Nc2cccc3ccccc23)S1 (centres undefined),130 ± 21
10,O=C(O)c1ccccc1-c1ccccc1C(=O)Nc1ccc2c(c1)Cc1ccccc1-2,80.8 ± 29
11,Cc1cc(Cl)cc2c1NC(=O)C2(O)C(C(=O)c1ccccc1)c1ccccc1 (centres undefined),94.9 ± 12
12,C=C(C)[C@@H]1CC[C@]2(CO)CC[C@]3(C)[C@H](CC[C@@H]4[C@@]5(C)CC[C@H](O)C(C)(C)[C@@H]5CC[C@]43C)[C@@H]12,90 ± 24
13,O=C(CC1(O)C(=O)Nc2c(Cl)cc(Cl)cc21)c1cccc2ccccc12 (centres undefined),90.9 ± 16
14,CC(CN(C)C)C(=O)c1ccccc1C(=O)O (centres undefined),92.7 ± 31
15,COc1ccc(/C=C2\N=C(c3ccccc3)OC2=O)c(OCc2ccccc2)c1,69.7 ± 24
16,O/N=C(\CC(O)(C(F)(F)F)C(F)(F)F)c1cccc(Cl)c1,87.8 ± 16
17,COc1cc(-c2cc(=O)c3c(OC)c(OC)c(OC)c(OC)c3o2)cc(OC)c1OC,79 ± 21
18,Oc1[nH]c2ccccc2c1N=Nc1c(F)c(F)c(F)c(F)c1F,100 ± 13
19,COc1ccc(NC(=O)C(=O)/C=C(\O)c2ccccc2)cc1,107 ± 46
